Screens deposited in PubChem BioAssay by National Center for Advancing Translational Sciences (NCATS).
Compounds with a hit are over-represented: about 0.65% of the library has one in this group of screens.
SARS PLpro yeast: SARS-CoV PLP inhibition in yeast. S. cerevisiae expressing SARS-CoV PLpro, growth rescue. Potency, µM (series often up to 32.9 µM), actives largely listed as activators. 330,000 tested, 0.19% active. AID 485353; further: nearly all actives have a fitted effect of over 55% in size
AMA1-RON2 inh: AMA1-RON2 (P. falciparum) interaction inhibition; Potency, µM (doses to about 58.2 µM), usual class: inhibitors; AID 720542; 360,000 tested, 0.2% active; AlphaScreen AMA1-biotinylated RON2 peptide binding; active means well fitted inhibition curve with a large enough effect; inconclusive means small, poorly fitted or top-dose-only effect; inactive means no such curve, though single readings can be large or run the other way; further: nearly all actives have a fitted effect of over 45% in size
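AMA1 (3D7) with his tag at 25 nM final met compounds first, then biotinylated RON2 peptide at 25 nM; detection used donor plus acceptor beads, 10 µg/mL apiece, read by AlphaScreen after 30 min at room temperature.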
NS1 function inh: blocks influenza NS1 protein function; 270,000 tested, 0.4% active; Potency, µM (top dose mostly 46.1 µM); further: actives are rising curves; nearly all actives have a fitted effect of over 50% in size
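S. cerevisiae expressing influenza A NS1, grown in glucose, washed, then diluted 1:100 into pH 6.0 -URA galactose medium with 23 nl compound. Growth recovery read as OD600; NS1-free strain serves as control.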
Each line names hits and unclear results; the compound was inactive in the other large screens. Unless noted, the call rests on the fitted dose curve.

COc1cccc(Cn2ncc3c4sc(B(O)O)cc4n(C)c3c2=O)c1	none (no result: AMA1-RON2 inh, NS1 function inh)
O=C(CCC(=O)N1CCOc2ccc(Cl)cc21)NCCN1CCOCC1	none
CCNC(C)(C)[C@@H](SS)c1ccc(Br)cc1	none (no result: SARS PLpro yeast, AMA1-RON2 inh)
CN(C)[C@@H]1C(=O)C(C(N)=O)=C(O)[C@@]2(O)C(=O)C3=C(O)c4c(O)cccc4[C@@](C)(O)[C@H]3[C@H](O)[C@@H]12	AMA1-RON2 inh 1µM
c1ccc(Cc2ccc(OCCN3CCOCC3)cc2)cc1	none
CCCCCCN1N=C(C)C(C(=O)c2ccc(Cl)cc2)C1=O (configuration not stated)	none
CCCN(CCC)Cc1cc(=O)oc2cc3c(cc12)CCC3	none
CCOC(=O)C1CCN(C(=O)CN(c2ccc3c(c2)OCCO3)S(=O)(=O)c2ccccc2)CC1	none (no result: NS1 function inh)
c1ccc(OCCN2CCOCC2)cc1	AMA1-RON2 inh 14.1µM
Cc1cccc(Oc2ccc(N)cc2)c1	none
O=C1C(Nc2ccc(O)cc2)=C/C(=N/S(=O)(=O)c2cccs2)c2ccccc21	AMA1-RON2 inh 25.1µM (no result: NS1 function inh)
Cc1cccn2c(=S)[nH]nc12	none (no result: SARS PLpro yeast, NS1 function inh)
O=C(CNCc1cccnc1)Nc1cc(C(F)(F)F)ccc1N1CCOCC1	none
O=C(O)c1ccc(C2CCCCC2)cn1	AMA1-RON2 inh 12.6µM
OCCN(Cc1ccccc1)Cc1ncccc1O	none (no result: SARS PLpro yeast, NS1 function inh)
Cc1ccc(CNC(=O)C2CCC(=O)N(CCc3cccc(F)c3)C2)cc1 (configuration not stated)	SARS PLpro yeast inconclusive
Cc1ccc(-n2c(C)cc(-c3csc(N)n3)c2C)cc1	none
Fc1ccc(/C=N/Nc2cc(N3CCOCC3)ncn2)cc1	none
O=C(O)CCCCn1cnc2c(=S)nc[nH]c21	none (no result: SARS PLpro yeast, AMA1-RON2 inh)
CC(C)(C)C1=CC(=Nc2ccccc2N)C=C(C(C)(C)C)C1=O	AMA1-RON2 inh 11.2µM
CCCCCCCN1N=C(C)C(C(=O)c2ccccc2)C1=O (configuration not stated)	SARS PLpro yeast 10µM
O=C1C(=Cc2cn(-c3ccccc3)nc2-c2ccc(OCc3ccccc3)cc2)SC(=S)N1CCS(=O)(=O)O	none (no result: SARS PLpro yeast, NS1 function inh)
CCN(CC)S(=O)(=O)c1ccc(C(=O)N2CCN=C2SCc2cccnc2)cc1	none
CCC(=O)N1CCN(c2nc3ccc(Br)cc3s2)CC1	none
CC1=NN(c2ccccc2)C(=O)[C@@H]1N=Nc1ccc([As](=O)(O)O)c(O)c1	none (no result: SARS PLpro yeast, AMA1-RON2 inh)
CCN(CC(=O)NCc1cccs1)C(=O)/C=C/c1ccc(OC)c(OC)c1	none (no result: NS1 function inh)
CC1CCN(CCOc2cccc(Br)c2)CC1	none
CCc1ccc(C(=O)C(C)OC(=O)CNS(=O)(=O)c2ccc(C)cc2)cc1 (configuration not stated)	none (no result: NS1 function inh)
Clc1ccccc1CN1CCN(/N=C/C=C\c2ccco2)CC1	AMA1-RON2 inh 10µM
CC(=O)c1ccc([N+](=O)[O-])c(CS(=O)(=O)c2ccccc2)c1	none
Clc1cccc(OCCN2CCN(CCOc3cccc(Cl)c3)CC2)c1	AMA1-RON2 inh 17.8µM
Nc1ccc(Oc2cccc(Oc3ccc(N)cc3)c2)cc1	AMA1-RON2 inh 32µM (no result: NS1 function inh)
Cc1ccc(-c2nn(-c3ccccc3)cc2C=C2SC(=S)N(CCS(=O)(=O)O)C2=O)cc1	AMA1-RON2 inh 31.6µM (no result: SARS PLpro yeast, NS1 function inh)
Cc1ccc(S(=O)(=O)N(C)/N=C/C=C/c2ccccc2)cc1	none
OC1=C(O)c2nc3cc(C(F)(F)F)ccc3nc21	AMA1-RON2 inh 28.2µM
Cc1cc(C)c(S(=O)(=O)/N=C2\C=C(NS(=O)(=O)c3ccccc3)C(=O)c3ccccc32)c(C)c1	none
CCN(C(=O)COC(=O)CCOc1cc(C)ccc1C)c1c(N)n(Cc2ccccc2)c(=O)[nH]c1=O	none (no result: SARS PLpro yeast, NS1 function inh)
Cc1onc(NC(=O)NC(=O)c2c(Cl)cccc2Cl)c1Br	none
Cc1ccccc1-c1ccc2n1Cc1cnnn1-c1ccccc1-2	AMA1-RON2 inh 25µM (no result: SARS PLpro yeast, NS1 function inh)
CCOC(=O)[C@]12CCC=C1N(Cc1ccc(Cl)cc1Cl)C(=O)[C@H](CC(=O)NCC13CC4CC(CC(C4)C1)C3)C2	none (no result: SARS PLpro yeast, NS1 function inh)
Clc1ccc(-c2cnnc(-c3ccccn3)n2)cc1	AMA1-RON2 inh 10µM (no result: NS1 function inh)
C[C@H]1C2C=C[C@H]1[C@@H](C(=O)O)[C@@H]2c1c2ccc(=O)c(O)c-2oc2c(O)c(O)ccc12	none (no result: SARS PLpro yeast, AMA1-RON2 inh)
C=CCc1cccc([C@@H]2[C@@H](C)CC[C@H]3C(=O)N4[C@@H](c5cc(OC)c(OC)c(OC)c5)c5[nH]c6ccccc6c5C[C@H]4C(=O)N23)c1	NS1 function inh 22µM (no result: AMA1-RON2 inh)
c1ccc(-c2nc(-c3ccccn3)nc(-c3ccccn3)n2)nc1	none
CCc1ccccc1Nc1nn2c(=O)c3ccc(C(=O)NCCCOC(C)C)cc3nc2s1	none (no result: AMA1-RON2 inh, NS1 function inh)
CCN(CC)CCCNC(=O)c1nn2c(C(F)(F)F)cc(-c3ccccc3)nc2c1Cl	none
C=CCN(CC=C)Cc1cc(=O)oc2ccc3ccccc3c12	none (no result: SARS PLpro yeast, NS1 function inh)
COc1ccc(-c2nc(CS(=O)CC(=O)NCc3ccc4c(c3)OCO4)c(C)o2)cc1OC (configuration not stated)	none
CCc1cccc2c(C(=O)CSc3nncn3-c3ccc(OC)cc3)c[nH]c12	none
O=C(Nc1cccc(S(=O)(=O)N2CCOCC2)c1)c1c2c(nc3ccccc13)CCC2	NS1 function inh 4µM
COc1cc2c(cc1N)-c1ccc(N)cc1C2	AMA1-RON2 inh 4µM (no result: SARS PLpro yeast, NS1 function inh)
COc1ccc(N2CCN(C(=O)c3cc(-c4cc(OC)ccc4OC)nc4ccccc34)CC2)cc1	AMA1-RON2 inh 5.01µM
CC(=O)N(C(C)=O)c1ccc2c(c1)OCCO2	none (no result: SARS PLpro yeast, NS1 function inh)
COc1ccc(N2c3ccccc3CN(Cc3ccccc3)[C@@H](C)[C@H]2Cc2c(C)cccc2C)cc1	none (no result: SARS PLpro yeast, NS1 function inh)
COc1ccc(OC)c(-c2cc(C(=O)N3CCN(c4ncccn4)CC3)c3ccccc3n2)c1	none
Oc1ccc(-c2nc3ccccn3c2NCc2ccc3c(c2)OCO3)cc1	none
O=S(=O)(c1cc(O)ccc1O)c1cccc2c(S(=O)(=O)c3cc(O)ccc3O)cccc12	AMA1-RON2 inh 8.9µM (no result: NS1 function inh)
COc1cc(C2c3[nH]c4ccccc4c3C[C@@H]3C(=O)N(Cc4ccco4)CC(=O)N23)cc(OC)c1OC (some centres not stated)	none
Oc1ccc(Cc2nccc3cc(O)c(O)cc23)cc1O	none (no result: SARS PLpro yeast, AMA1-RON2 inh)
N=C1[C@@H](O)[C@]2(I)c3ccccc3N3C(=N)[C@H](O)[C@@H]4c5ccccc5N1[C@@H]4[C@@H]32	none (no result: SARS PLpro yeast, AMA1-RON2 inh)
Cc1ccn2c(NCc3ccc4c(c3)OCO4)c(-c3ccc(O)cc3)nc2c1	SARS PLpro yeast 7.94µM
OC1=C(O)c2nc3ccccc3nc21	none
Cc1cccc(NC2=C/C(=N/S(=O)(=O)c3cccs3)c3ccccc3C2=O)c1	AMA1-RON2 inh inconclusive
C[C@](N)(Cc1ccc(O)cc1)C(=O)O	none (no result: SARS PLpro yeast, AMA1-RON2 inh)
CCc1ccc(S(=O)(=O)/N=C2\C=C(Nc3cccc(C(=O)O)c3)C(=O)c3ccccc32)cc1	AMA1-RON2 inh inconclusive
CO[C@@H]([CH2][Hg])CN1C(=O)c2ccccc2S1(=O)=O.Cn1c(=O)c2nc[nH]c2n(C)c1=O	none (no result: SARS PLpro yeast, AMA1-RON2 inh)
CN(C)c1ccc(N=Nc2ccccc2Br)cc1	AMA1-RON2 inh 11µM
CC(C)(C)C1=CC(=O)C(=O)C(C(C)(C)C)=C1	none
O=C1c2ccccc2NC(c2ccc(Cl)cc2Cl)N1Cc1ccccc1 (configuration not stated)	none
COc1cccc(-c2ccc3ncnc(NCc4cccc(F)c4)c3c2)c1	SARS PLpro yeast 8.9µM (no result: AMA1-RON2 inh, NS1 function inh)
